For six compounds, growth inhibition results are on record in PubChem BioAssay (NCI).

About 79,000 compounds went through this panel and 15% of them were active in at least one assay; those are over-represented in the sample as a whole. A number with no mark means an inactive call. The source made the active and inactive calls. No stated cut-off is given here; in the data, active means growth inhibition above about 70%; inactive means the rest.

The nature of assay [1]: NCI Yeast Anticancer Drug Screen. Data for the rad50 strain (AID 155).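 Further: 0% = growth of vehicle-only cultures of the same strain.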 To be noted: S. cerevisiae rad50 strain growth inhibition, hits give high values. An outline of the steps:
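Inhibition values express reduced yeast growth in compound-treated cultures relative to vehicle-treated controls.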

The nature of assay [2]: NCI Yeast Anticancer Drug Screen. Data for the mec2-1 strain (AID 157). The note with it: S. cerevisiae mec2-1 strain, hits give high values. The method in brief: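 Test agents were screened against the mec2-1 yeast strain, with defined DNA repair or cell cycle alteration. Growth was scored as inhibition against vehicle-only controls.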
Assay [3] in a line: NCI Yeast Anticancer Drug Screen. Data for the sgs1 mgt1 strain (AID 161).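 Further: 0% = growth of cultures given vehicle only.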 To be noted: S. cerevisiae sgs1 mgt1 strain, hits give high values. An outline of the steps: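 Read-out: growth inhibition vs vehicle controls. Cells: mutant yeast strain deficient in DNA damage repair.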
A short description of assay [4]: NCI Yeast Anticancer Drug Screen. Data for the cln2 rad14 strain (AID 165).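 Further: 0% = growth equal to vehicle treated cultures.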 To be noted: S. cerevisiae cln2 rad14 strain, hits give high values. An outline of the steps:
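Growth of compound-exposed yeast (cln2 rad14 genotype) measured and expressed as inhibition relative to vehicle.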

A short description of assay [5]: NCI Yeast Anticancer Drug Screen. Data for the bub3 strain (AID 167). The note with it: S. cerevisiae bub3 mutant strain, hits give high values. An outline of the steps:
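Steps: expose the mutant yeast strain to compound; grow alongside vehicle-treated cultures; measure growth; express inhibition against the vehicle cultures.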

Assay [6] can be described thus: NCI Yeast Anticancer Drug Screen. Data for the mlh1 rad18 strain (AID 175). The note with it: S. cerevisiae mlh1 rad18 strain growth inhibition, hits give high values. An outline of the steps: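 In this whole-cell yeast screen, a strain with altered DNA damage repair is challenged with compound, and its growth is measured against matched vehicle-treated controls.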

Where [7] appears, read: at 5.0 µM (retest, dose inferred, filed as 0.5).
Where [8] appears, read: at 50.0 µM (retest, dose inferred, filed as 5.0).

In the case of `O=c1c(O)c(-c2ccc(Cl)cc2)oc2cc(O)ccc12`, the growth inhibition in assay [1] (setting [7]) was 4%; in assay [1] (setting [8]) it was 52%; in assay [1] (at 50.0 µM), 88.7% (active); in assay [2] (setting [7]), 2%; in assay [2] (setting [8]), 86% (active); in assay [2] (at 50.0 µM) it was 77.7% (active). Moreover, the growth inhibition in assay [3] (setting [7]) is 1%; in assay [3] (setting [8]) it was 54%; in assay [3] (at 50.0 µM), 89.7% (active); in assay [4] (setting [7]), -7%; in assay [4] (setting [8]), -2%; in assay [4] (at 50.0 µM), -9.3%. For the same compound, the growth inhibition in assay [5] (setting [7]) is 3%; in assay [5] (setting [8]), 51%; in assay [5] (at 50.0 µM), 59.5%; in assay [6] (setting [7]), 7%; in assay [6] (setting [8]), 50%; in assay [6] (at 50.0 µM), 91.5% (active).
As to `OC(CCN1CCOCC1)C1c2ccccc2Cc2ccccc21` (stereo not drawn), the growth inhibition in assay [1] (setting [7]) was 6%; in assay [1] (setting [8]) it was 74% (active); in assay [1] (at 50.0 µM), 77.2% (active); in assay [2] (setting [7]) it was 6%; in assay [2] (setting [8]) it was 29%; in assay [2] (at 50.0 µM) it was -1%. Besides, the growth inhibition in assay [3] (setting [7]) is 1%; in assay [3] (setting [8]), 91% (active); in assay [3] (at 50.0 µM) it was 60%; in assay [4] (setting [7]), 1%; in assay [4] (setting [8]), 30%; in assay [4] (at 50.0 µM) it was -28.3%. The growth inhibition in assay [5] (setting [7]) was 0%; in assay [5] (setting [8]) it was 76% (active); in assay [5] (at 50.0 µM), 46.6%; in assay [6] (setting [7]) it was 9%; in assay [6] (setting [8]) it was 81% (active); in assay [6] (at 50.0 µM) it was 23.4%.
For `N=C(N)c1ccc(Oc2ccc(Oc3ccc(C(=N)N)cc3)cc2)cc1`, the growth inhibition in assay [1] (setting [7]) is 43%; in assay [1] (setting [8]), 69%; in assay [1] (at 50.0 µM) it was 70.8% (active); in assay [2] (setting [7]) it was 39%; in assay [2] (setting [8]) it was 68%; in assay [2] (at 50.0 µM), 83.8% (active). Also, the growth inhibition in assay [3] (setting [7]) was 59%; in assay [3] (setting [8]), 89% (active); in assay [3] (at 50.0 µM), 81.2% (active); in assay [4] (setting [7]), 50%; in assay [4] (setting [8]) it was 80% (active); in assay [4] (at 50.0 µM), 64.6%. For the same compound, the growth inhibition is 53% in assay [5] (setting [7]); 79% (active) in assay [5] (setting [8]); 65.7% in assay [5] (at 50.0 µM); 57% in assay [6] (setting [7]); 90% (active) in assay [6] (setting [8]); 81.5% (active) in assay [6] (at 50.0 µM).
`N#Cc1c(-c2ccc(Cl)cc2)c(-c2ccc(Cl)cc2)nn(CCOC(=O)CN)c1=O`: the growth inhibition was 18% in assay [1] (setting [7]); 94% (active) in assay [1] (setting [8]); 40.5% in assay [1] (at 50.0 µM); 10% in assay [2] (setting [7]); 96% (active) in assay [2] (setting [8]); 57% in assay [2] (at 50.0 µM). For the same compound, the growth inhibition in assay [3] (setting [7]) is -27%; in assay [3] (setting [8]), 89% (active); in assay [3] (at 50.0 µM), 45.6%; in assay [4] (setting [7]), 6%; in assay [4] (setting [8]), 82% (active); in assay [4] (at 50.0 µM), 18.6%. The growth inhibition in assay [5] (setting [7]) is -16%; in assay [5] (setting [8]) it was 86% (active); in assay [5] (at 50.0 µM), 35.1%; in assay [6] (setting [7]), 22%; in assay [6] (setting [8]) it was 97% (active); in assay [6] (at 50.0 µM) it was 87% (active).
`OCC(CCc1c[nH]c2ccccc12)c1c[nH]c2ccccc12` (stereo not drawn): the growth inhibition is 27% in assay [1] (setting [7]); 99% (active) in assay [1] (setting [8]); 99.4% (active) in assay [1] (at 50.0 µM); 5% in assay [2] (setting [7]); 99% (active) in assay [2] (setting [8]); 99.3% (active) in assay [2] (at 50.0 µM). Besides, the growth inhibition was 20% in assay [3] (setting [7]); 100% (active) in assay [3] (setting [8]); 62% in assay [3] (at 50.0 µM); 5% in assay [4] (setting [7]); 99% (active) in assay [4] (setting [8]); 99.5% (active) in assay [4] (at 50.0 µM). The growth inhibition in assay [5] (setting [7]) was 21%; in assay [5] (setting [8]) it was 100% (active); in assay [5] (at 50.0 µM), 99.3% (active); in assay [6] (setting [7]) it was 11%; in assay [6] (setting [8]), 98% (active); in assay [6] (at 50.0 µM), 99.3% (active).
On to `O=C(CC[P+](c1ccccc1)(c1ccccc1)c1ccccc1)c1ccccc1`, for which the growth inhibition is 10% in assay [1] (setting [7]); 78% (active) in assay [1] (setting [8]); 94.8% (active) in assay [1] (at 50.0 µM); 6% in assay [2] (setting [7]); 92% (active) in assay [2] (setting [8]); 94.8% (active) in assay [2] (at 50.0 µM). For the same compound, the growth inhibition in assay [3] (setting [7]) is 4%; in assay [3] (setting [8]), 74% (active); in assay [3] (at 50.0 µM) it was 86.2% (active); in assay [4] (setting [7]), -3%; in assay [4] (setting [8]), 71% (active); in assay [4] (at 50.0 µM) it was 95.6% (active). The growth inhibition in assay [5] (setting [7]) was 7%; in assay [5] (setting [8]), 79% (active); in assay [5] (at 50.0 µM), 94.8% (active); in assay [6] (setting [7]) it was 3%; in assay [6] (setting [8]), 84% (active); in assay [6] (at 50.0 µM) it was 93.1% (active).
